The text below walks through data of PubChem BioAssay (NCI).

Each structure is given as a SMILES string. About 83,000 compounds went through this panel and 20% of them were active in at least one assay; those are over-represented in the sample as a whole.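 The test compound was applied at a single concentration to cells in 96-well plates for 48 hours, and percent growth was recorded.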 A number with no mark means an inactive call. Activity calls are given as the source filed them. Rule for the calls: active = growth percent below 10; inactive = the rest.

Holding throughout (experiment): NCI-60 one-dose screen, 48 h (100 = growth as untreated, 0 = no growth, -100 = all killed)
For one test, the system named is K-562 leukemia. Particulars: 10 µM unless noted.
A further test deals with MALME-3M melanoma. Particulars: 10 µM unless noted.
The test system of the next test is MDA-MB-231 breast. Particulars: 10 µM unless noted.
The next test deals with SF-268 CNS. Particulars: 10 µM unless noted.
A further test concerns SF-295 CNS. Particulars: 10 µM unless noted.
The next test has as its system SF-539 CNS. Particulars: 10 µM unless noted.
For another test, the system named is UACC-257 melanoma. Particulars: 10 µM unless noted.
A further test relates to M14 melanoma. Particulars: 10 µM unless noted.
The test system of the next test is HCT-15 colon. Particulars: 10 µM unless noted.
The subject of a further test is HT29 colon. Particulars: 10 µM unless noted.
A further test has as its system SNB-75 CNS. Particulars: 10 µM unless noted.
The test system of another test is SNB-19 CNS. Particulars: 10 µM unless noted.
The test system of a further test is U251 CNS. Particulars: 10 µM unless noted.
Another test has as its system PC-3 prostate. Particulars: 10 µM unless noted.
The subject of a further test is SK-MEL-5 melanoma. Particulars: 10 µM unless noted.
The next test concerns UACC-62 melanoma. Particulars: 10 µM unless noted.
The subject of the next test is LOX IMVI melanoma. Particulars: 10 µM unless noted.
For a further test, the system named is SK-MEL-28 melanoma. Particulars: 10 µM.
The next test concerns SK-MEL-2 melanoma. Particulars: 10 µM unless noted.
A further test deals with RXF 393 renal. Particulars: 10 µM unless noted.

Regarding `CC(=O)O[C@@H]1/C=C/C(=O)N[C@@H](C)CCC/C=C/[C@@H]2CCC[C@H]21`, the growth is 102% in the test on K-562 leukemia; 117% in the test on MALME-3M melanoma; 122% in the test on MDA-MB-231 breast; 104% in the test on SF-268 CNS; 98.6% in the test with SF-295 CNS; 94% in the test with SF-539 CNS. Moreover, the growth in the test on UACC-257 melanoma was 101%; in the test with M14 melanoma, 103%; in the test with HCT-15 colon it was 114%; in the test with HT29 colon it was 110%; in the test with SNB-75 CNS, 95%; with SNB-19 CNS, 96.9%. The growth in the test with U251 CNS was 109%; with PC-3 prostate, 90.2%; with SK-MEL-5 melanoma it was 101%; with UACC-62 melanoma, 92.1%; in the test on LOX IMVI melanoma, 105%; in the test with SK-MEL-28 melanoma, 129%. For the same compound, the growth with SK-MEL-2 melanoma is 119%.

Take `CCc1ccc(CNCC(O)c2ccccc2)cc1` (stereo unspecified): the growth was 22% in the test with K-562 leukemia; 47% in the test on MDA-MB-231 breast; 61.6% with RXF 393 renal; 90.1% in the test with SF-268 CNS; 86.5% in the test on SF-539 CNS; 93.1% with UACC-257 melanoma. Further, the growth with M14 melanoma was 58.7%; in the test on HCT-15 colon it was 43.9%; in the test with HT29 colon, 28.7%; in the test on SNB-75 CNS it was 61.8%; with SNB-19 CNS it was 79.7%; with U251 CNS, 60%. Moreover, the growth in the test on PC-3 prostate was 52.7%; with SK-MEL-5 melanoma it was 68.6%; in the test with UACC-62 melanoma it was 84.5%; with LOX IMVI melanoma, 68.7%; in the test with SK-MEL-28 melanoma, 74.7%; in the test with SK-MEL-2 melanoma it was 90.9%.

As for `N[C@@H](CC/[N+]([O-])=N/O)C(=O)O`, the growth in the test on MALME-3M melanoma was 101%; in the test with MDA-MB-231 breast it was 102%; in the test on SF-268 CNS it was 95.9%; in the test on SF-295 CNS it was 110%; in the test on SF-539 CNS, 95%; in the test on UACC-257 melanoma, 112%. Further, the growth in the test with M14 melanoma is 102%; in the test on HCT-15 colon it was 104%; in the test on HT29 colon, 99.8%; in the test with SNB-75 CNS it was 113%; in the test with SNB-19 CNS, 97.8%; in the test with U251 CNS, 94.9%. Besides, the growth with PC-3 prostate was 102%; in the test with UACC-62 melanoma, 98.4%; in the test on LOX IMVI melanoma it was 104%; with SK-MEL-28 melanoma, 106%; with SK-MEL-2 melanoma, 107%.

Turning to `Brc1ccc(Nc2nc3ccccc3nc2Nc2ccc(Br)cc2)cc1`, the growth in the test on K-562 leukemia is -20% (active); with MDA-MB-231 breast, -80.4% (active); in the test with RXF 393 renal, -32.9% (active); with SF-268 CNS, 3.08% (active); in the test with SF-295 CNS it was -75.6% (active); with SF-539 CNS, -8.61% (active). Besides, the growth is -43% (active) in the test on UACC-257 melanoma; -60.7% (active) in the test on M14 melanoma; -21% (active) in the test with HCT-15 colon; -46.1% (active) in the test with HT29 colon; -7.54% (active) in the test with SNB-75 CNS; 16.6% in the test with SNB-19 CNS. The growth was -58.5% (active) in the test with U251 CNS; -0.436% (active) in the test on PC-3 prostate; -85.6% (active) in the test with SK-MEL-5 melanoma; -16.2% (active) with UACC-62 melanoma; -87% (active) with LOX IMVI melanoma; -44.2% (active) in the test with SK-MEL-28 melanoma. For the same compound, the growth with SK-MEL-2 melanoma was -58% (active).

`COc1ccc(-c2cn[nH]c2-c2cc(OC)c(OC)c(OC)c2)cc1OCc1ccccc1`: the growth in the test on MALME-3M melanoma is 36.6%; in the test with MDA-MB-231 breast it was 46.1%; in the test on SF-268 CNS, 27%; with SF-295 CNS it was -1.63% (active); in the test on SF-539 CNS, -19.8% (active); with UACC-257 melanoma, 47.6%. The growth in the test on M14 melanoma is 10.7%; in the test on HCT-15 colon it was 23.7%; with HT29 colon it was 84.9%; in the test on SNB-75 CNS, 5.94% (active); with SNB-19 CNS, 41.1%; in the test with U251 CNS it was 12%. Also, the growth in the test with PC-3 prostate is 22.4%; in the test on UACC-62 melanoma it was 21.8%; with LOX IMVI melanoma, 21.5%; in the test on SK-MEL-28 melanoma, 48.5%; in the test on SK-MEL-2 melanoma it was 2.98% (active).

As for `COc1cc(C2C(C#N)=C(N)OC3=C2C(=O)c2ccccc2C3=O)cc(OC)c1O` (stereo unspecified), the growth in the test on MALME-3M melanoma was 54.7%; in the test on MDA-MB-231 breast it was 57.1%; in the test on SF-268 CNS, 42.2%; in the test with SF-295 CNS, 29.3%; in the test on SF-539 CNS, 0.132% (active); with UACC-257 melanoma, 55.9%. The growth in the test on M14 melanoma was 21.1%; in the test on HCT-15 colon it was 23.6%; with HT29 colon, 65.1%; in the test with SNB-75 CNS, 4.8% (active); in the test on SNB-19 CNS, 37.3%; in the test with U251 CNS it was 19.9%. In addition, the growth in the test on PC-3 prostate is 18.9%; with UACC-62 melanoma it was 36.9%; in the test with LOX IMVI melanoma, 25.5%; with SK-MEL-28 melanoma it was 66.4%; with SK-MEL-2 melanoma, 21.1%.

Consider `COc1ccc(-c2cn3c(C(=O)Nc4ccccc4Cl)c(-c4ccccc4)c4c3n2CCCC4)cc1`, for which the growth with K-562 leukemia was 49.8%; with MDA-MB-231 breast, 87.3%; with RXF 393 renal it was 109%; in the test on SF-268 CNS it was 93.1%; in the test with SF-295 CNS, 54.7%; in the test on SF-539 CNS it was 87%. Also, the growth in the test with UACC-257 melanoma was 91.3%; in the test with M14 melanoma, 73.6%; in the test on HCT-15 colon, 60.8%; in the test on HT29 colon it was 26%; in the test with SNB-75 CNS, 108%; in the test on SNB-19 CNS, 96.6%. Further, the growth was 77.4% in the test on U251 CNS; 72.8% with PC-3 prostate; 84% with SK-MEL-5 melanoma; 93.2% in the test on UACC-62 melanoma; 66.1% in the test with LOX IMVI melanoma; 91.6% in the test with SK-MEL-28 melanoma. In addition, the growth with SK-MEL-2 melanoma is 104%.

`Cc1ccc(C(=O)c2oc3ccc4c(C)cc(=O)oc4c3c2C)cc1`: the growth in the test on K-562 leukemia was 11.7%; in the test with MDA-MB-231 breast, 46.8%; in the test with RXF 393 renal it was 37.2%; in the test with SF-268 CNS, 52.1%; in the test on SF-295 CNS it was 4.06% (active); in the test on SF-539 CNS it was 46.7%. For the same compound, the growth in the test with UACC-257 melanoma is -4.34% (active); in the test with M14 melanoma, 42.5%; with HCT-15 colon it was 23%; in the test with HT29 colon it was 14.3%; in the test on SNB-75 CNS, 67.8%; in the test with SNB-19 CNS, 41.4%. In addition, the growth in the test on U251 CNS was 18.6%; in the test on PC-3 prostate, 7.34% (active); in the test with SK-MEL-5 melanoma, -56.6% (active); in the test with UACC-62 melanoma it was 29.4%; in the test with LOX IMVI melanoma, 33.2%; in the test on SK-MEL-28 melanoma it was 51.4%. The growth in the test with SK-MEL-2 melanoma was 32.1%.

Consider `COc1cc2c(cc1OC)C(=O)C(CC1CCN(C(=O)Nc3ccc(C)cc3)CC1)C2` (stereo unspecified), for which the growth in the test on MALME-3M melanoma was 91.1%; with MDA-MB-231 breast, 76.7%; in the test on SF-268 CNS it was 96.8%; with SF-295 CNS, 96.5%; with SF-539 CNS, 92.8%; with UACC-257 melanoma, 119%. In addition, the growth with M14 melanoma was 97.5%; in the test on HCT-15 colon, 94.5%; in the test with HT29 colon, 107%; with SNB-75 CNS it was 88.4%; in the test on SNB-19 CNS it was 95.2%; with U251 CNS it was 106%. For the same compound, the growth is 88.6% in the test with PC-3 prostate, 79.9% in the test on UACC-62 melanoma, 96.9% with LOX IMVI melanoma and 99.1% with SK-MEL-28 melanoma.
